The values below come from PubChem BioAssay (NCATS).

SMILES strings stand for the structures. Results filed as inconclusive are left out. Unmarked numbers belong to inactive results. The source made the active and inactive calls. Calls come from the whole dose curve; as a rule, active = well fitted cell-killing curve with a large enough effect; inconclusive = small, poorly fitted or top-dose-only effect, or effect the other way; inactive = no such curve, though single readings can be large or run the other way.
Potency is the fitted concentration of half-maximal effect.

The assay can be described thus: Quantitative High-Throughput drug screen in 47 multiple myeloma cell lines against the NCATS MIPE library collection: MM1S_ATCC cell viability assay (AID 1918980).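 For viability (% of control): 100% = wells with DMSO only and 0% = wells with media only.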 Note: nearly all actives have a fitted effect of over 45% in size. The settings on record: MM1S myeloma viability, CellTiter-Glo ATP luminescence, 48 h; series mostly up to 45.8 µM; viability (% of control): at the top concentration. An outline of the steps: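 Inhibition of viability over 48 h was scored by ATP content (CellTiter-Glo) in 500-cell wells. Zero and full viability were defined by media-only and DMSO-only wells.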
On the technique in general: ATP-based viability assays read luminescence as a measure of living cells.
In the case of `C=CCc1cc(OC)c(O)c(C(=O)NCCO)c1`, the “viability (% of control)” value was 116%.
For the compound `Nc1cc(C(Cl)=C(Cl)Cl)c(S(N)(=O)=O)cc1S(N)(=O)=O`, the Potency is 0.059 µM (active).
`CC(=O)O[C@H]1C(=O)[C@@]2(C)C([C@H](OC(=O)c3ccccc3)[C@]3(O)C[C@H](OC(=O)[C@H](O)[C@@H](NC(=O)c4ccccc4)c4ccccc4)C(C)=C1C3(C)C)[C@]1(OC(C)=O)CO[C@@H]1C[C@@H]2O` (stereo not given in full): the “viability (% of control)” value was 68.6%.
On to `COc1cc(OC)c(C(=O)CCCN2CCCC2)c(OC)c1`, for which the Potency was 16.6 µM (active).
Same read-out and setting: under `CCc1nc(N)nc(N)c1-c1ccc(Cl)cc1` stands 16.6 µM (active); under `OC(CN1CCN(c2cccc(Cl)c2)CC1)C(c1ccccc1)c1ccccc1` (stereo not given), 5.26 µM (active); under `CC1(C)CCC(C)(C)c2cc(NC(=O)c3ccc(C(=O)O)cc3)ccc21`, 16.6 µM (active).
`COc1cc2nc(N3CCN(C(=O)C4CCCO4)CC3)nc(N)c2cc1OC` (stereo not given): the “viability (% of control)” value was 98.6%.
For the compound `CN(C)C(=O)COC(=O)Cc1ccc(OC(=O)c2ccc(N=C(N)N)cc2)cc1`, the Potency is 11.8 µM (active).
For `C[C@@H](N)C1CCC(C(=O)Nc2ccncc2)CC1` (stereo not given in full), the “viability (% of control)” value is 126%.
Regarding `Cc1cccc(-c2[nH]ncc2-c2ccc3ncccc3n2)n1`, the Potency was 14.8 µM (active).
Same read-out and setting: under `COc1cc(Nc2c(C#N)cnc3cc(OCCCN4CCN(C)CC4)c(OC)cc23)c(Cl)cc1Cl` stands 29.6 µM (active); under `CCN(CC)C(=S)SSC(=S)N(CC)CC`, 0.0093 µM (active).
Still for that read-out and setting: under `CCN(CC)CCOc1ccc(Cc2ccccc2)cc1` stands 23.5 µM (active).
As for `O=c1c(O)c(-c2ccc(O)cc2O)oc2cc(O)cc(O)c12`, the Potency is 0.833 µM (active).
